PubChem BioAssay AID720518 (National Center for Advancing Translational Sciences (NCATS), 2013)
Results filed as inconclusive are left out. Where a call stands in place of a potency, no number is given. Active and inactive are the calls of the source. The call rests on the fitted dose curve.

test: qHTS for Inhibitors of Cell Surface uPA Generation: Wild-type Protective Antigen (WT-PrAg) Counterscreen for Cherry-picked Compounds; conditions: cells, WT protective antigen toxicity counterscreen; series mostly up to 115 µM

Question: With `COC(=O)C(CCSC)NC(=O)Cn1ncc2c(=O)oc3ccccc3c21` (stereo not drawn) as the compound, how does the Potency read?
Answer: Its Potency is “inactive”.

Question: For `CC1(C)CC2(CC(c3ccccc3)Oc3cc(O)ccc32)NC(=S)N1` (stereo not drawn), which Potency is on record?
Answer: Its Potency is “inactive”.

Question: With `CC(=O)c1ccc(NC(=O)CN2CCN(c3ccccc3)CC2)cc1` as the compound, how does the Potency read?
Answer: The Potency was “inactive”.

Question: With `CCN(CC)CCCn1c2c(c(SCC(=O)Nc3cccc4ccccc34)nc1=O)CCC2` as the compound, how does the Potency read?
Answer: The Potency was “inactive”.

Question: With `CCCCn1c(N)c(N(CCC(C)C)C(=O)c2sc3nc4n(c(=O)c3c2C)CCC4)c(=O)[nH]c1=O` as the compound, how does the Potency read?
Answer: The Potency was “inactive”.

Question: For `Cc1nc(SCC(=O)NCCN2C(=O)CSC2=O)nc(C)c1C`, which Potency is on record?
Answer: The Potency was “inactive”.

Question: For `CN1CC[C@]23c4ccccc4N[C@H]1[C@]21CCN(C)[C@H]3Nc2ccccc21`, which Potency is on record?
Answer: Its Potency is “inactive”.

Question: For `O=C(Nc1ccc2c(c1)CCC2)Nc1ccc2c(c1)OCO2`, which Potency is on record?
Answer: The Potency was “inactive”.

Question: For `Cc1ccccc1NC1c2ccccc2C(=O)N1Cc1ccco1` (stereo not drawn), which Potency is on record?
Answer: The Potency was “inactive”.

Question: For `COc1ccccc1CNC(=O)CCn1c(=O)oc2ccccc21`, which Potency is on record?
Answer: The Potency was “inactive”.

Question: With `O=C(c1ccco1)N1CCN(c2ncccn2)CC1` as the compound, how does the Potency read?
Answer: The Potency was “inactive”.

Question: With `COc1ccc(OC)c(N2C(=O)CC(Cc3cc(C)cc(C)c3)C2=O)c1` (stereo not drawn) as the compound, how does the Potency read?
Answer: The Potency was “inactive”.

Question: Which Potency does the source give for `O=C(OCC(=O)N1CCOCC1)c1c(Cl)ccc(Cl)c1Cl` here?
Answer: Its Potency is “inactive”.

Question: With `CCCOc1ccc(S(=O)(=O)NNC(=O)c2cc3ccccc3o2)cc1` as the compound, how does the Potency read?
Answer: The Potency was “inactive”.

Question: Which Potency does the source give for `Cn1c(=O)c(=O)n(C)c2cc(S(=O)(=O)CCC(=O)Nc3ccc(F)cc3)ccc21` here?
Answer: Its Potency is “inactive”.

Question: For `COc1ccc(S(=O)(=O)N2CCOCC2)cc1NC(=O)CN1C(=O)NC2(CCCC2)C1=O`, which Potency is on record?
Answer: The Potency was “inactive”.

Question: With `COc1ccc(-n2nnnc2SCC(=O)Nc2nnc(C)s2)cc1` as the compound, how does the Potency read?
Answer: The Potency was “inactive”.

Question: For `O=C(NCCN1CCOCC1)c1ccc2c(c1)N(Cc1ccc(Cl)cc1)CCS2`, which Potency is on record?
Answer: The Potency was “inactive”.

Question: With `C[C@H](O)[C@@H]1C(=O)N2CCc3ccc(-c4cccc(F)c4)cc3[C@@H]2C[C@@H]1N(C)C(=O)C(C)(C)C` as the compound, how does the Potency read?
Answer: The Potency was “inactive”.

Question: Which Potency does the source give for `O=C(CSc1nncs1)NC(=O)NCc1ccco1` here?
Answer: Its Potency is “inactive”.

Question: With `CN(C)c1ccc(S(=O)(=O)N2CCC(Cc3ccccc3)CC2)cn1` as the compound, how does the Potency read?
Answer: The Potency was “inactive”.

Question: For `COC(=O)c1cc(CNC(=O)c2ccc(N3CCCC3)c([N+](=O)[O-])c2)ccc1OC`, which Potency is on record?
Answer: The Potency was “inactive”.

Question: Which Potency does the source give for `O=C(NCCN1CCOCC1)c1ccccc1Cl` here?
Answer: Its Potency is “inactive”.
